Source: PubChem BioAssay AID1224903 (Bradner/Qi Labs at DFCI, 2016)
The campaign covered roughly 66,000 compounds. About 720 (1.1%) were called active. Cut-off read from the data, not from the text of the source: active = normalised signal below about 0.5; inactive = the rest, inconclusive results apart. Many of the other results were omitted from the sample, so actives are more common in it than they were.

Target: Chromobox protein homolog 7 (Homo sapiens) (UniProt O95931)
Test: blockers of CBX7 binding to H3K27me3 peptide – biochemical, AlphaScreen, primary screen (AID 1224903)
Settings: AlphaScreen His6-CBX7 / biotin-H3K27me3 peptide binding, stronger effect = lower value; z-score: measured here: z-score of CBX7 signal

Chain of Chromobox protein homolog 7 (Homo sapiens) (O95931 whole entry, looked up): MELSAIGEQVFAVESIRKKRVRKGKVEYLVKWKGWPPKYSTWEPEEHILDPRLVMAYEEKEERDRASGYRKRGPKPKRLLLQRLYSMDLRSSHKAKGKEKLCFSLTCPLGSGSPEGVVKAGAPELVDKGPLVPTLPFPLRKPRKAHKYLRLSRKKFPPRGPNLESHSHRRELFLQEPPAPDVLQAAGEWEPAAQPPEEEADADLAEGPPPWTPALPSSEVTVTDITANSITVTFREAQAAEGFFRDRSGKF

SMILES | normalised signal (fraction of DMSO) | z-score
CCCNC(=O)c1nn2c(C(F)(F)F)cc(-c3ccco3)nc2c1Br | 1.09 (inactive) | 2.47
COCCCNC(=O)c1c[nH]c2ccc(S(=O)(=O)N(C)c3cccc(C)c3)cc2c1=O | 1.02 (inactive) | 0.264
CCc1ccc(NC(=O)Cn2c(SCc3cccc(F)c3)nc3ccncc32)cc1 | 1.06 (inactive) | 0.594
CC(C)NC(=O)c1ccc2nc(-c3ccccc3)c(-c3ccccc3)nc2c1 | 1.07 (inactive) | 0.662
CCCCc1ccc(NC(=O)CSc2nccn2-c2cccc(C)c2C)cc1 | 0.742 (inactive) | -0.258
Cc1cccc(N2CCN(C(=O)C3CCC(Cn4c(=O)[nH]c5ccsc5c4=O)CC3)CC2C)c1 (centres undefined) | 1.11 (inactive) | 0.523
COc1ccc(-n2c3c(cc(C(=O)NC(C)(C)C)c2=O)C(=O)CC(C)(C)C3)cc1 | 1.06 (inactive) | 0.667
COc1ccccc1NC(=O)c1c(NCc2cccs2)sc2c1CCCC2 | 0.467 (active) | -7.46
COc1ccc(-c2cc(C(=O)NCCCn3ccnc3)no2)cc1 | 0.983 (inactive) | -0.364
COc1cc(-c2nc(-c3ccccc3)c(-c3ccccc3)[nH]2)ccc1OCC(=O)O | 0.774 (inactive) | -0.891
Cc1cc(NC(=O)CSc2nnc(-c3ccc(Cl)s3)o2)no1 | 1.1 (inactive) | 1.02
Cc1ccc(-n2c(Cc3cccn3C)nnc2SCC(=O)Nc2ccc(C)c(Cl)c2)cc1 | 0.926 (inactive) | -1.77
CC1CCC(NC(=O)C2c3ccccc3C(=O)N2Cc2ccc3c(c2)OCO3)CC1 (centres undefined) | 1.04 (inactive) | 0.918
COc1cccc(CNc2ccc3c(c2)ncn3C)c1 | 0.916 (inactive) | -1.96
Cc1ccccc1Cn1c(CCNC(=O)C(C)(C)C)nc2ccccc21 | 1.12 (inactive) | 1.79
COc1ccc(CNc2nc(-c3ccccc3)cc(C(F)(F)F)n2)cc1 | 1.28 (inactive) | 3.06
O=C(Cn1nc(-c2ccccc2)c2cc(Cl)ccc21)NCc1ccccc1 | 1.08 (inactive) | 2.18
Fc1cnc(Nc2ccc(Cl)cc2)nc1Nc1ccc(Cl)cc1 | 1.05 (inactive) | 0.523
CC(C)c1ccc(C(=O)CC2(O)C(=O)N(Cc3ccccc3)c3ccc(Br)cc32)cc1 (centres undefined) | 0.876 (inactive) | -1.19
CCC1CCCCN1S(=O)(=O)c1ccc(C(=O)Nc2nnc(COC)o2)cc1 (centres undefined) | 0.727 (inactive) | -7.33
COc1ccccc1NC(=O)c1c(NCc2ccncc2)sc2c1CCCC2 | 0.583 (inactive) | -5.84
Cc1ccc(C2CC(c3ccc(C)cc3)n3ncnc3N2)cc1 (centres undefined) | 1.02 (inactive) | 0.839

SMILES | normalised signal (fraction of DMSO) | z-score
COc1ccc(-c2nc(-c3ccc(F)cc3)c(-c3ccc(F)cc3)[nH]2)cc1OC | 0.322 (active) | -13.4
CCCCN(CC)S(=O)(=O)c1ccc(C(=O)Nc2nnc(-c3ccc(Cl)s3)o2)cc1 | 1.03 (inactive) | 0.687
O=C(CCCN1C(=O)CSc2ncccc21)NC1CCN(Cc2ccccc2)CC1 | 1.02 (inactive) | 0.27
CC(=O)Oc1ccc(C2CC(=O)Nc3cc4c(cc32)OCO4)cc1 (centres undefined) | 0.988 (inactive) | -0.494
Cc1ccc2c(c1)N(C(C)C(=O)NCc1ccc(F)cc1Cl)C(=O)CO2 (centres undefined) | 0.512 (inactive) | -8.83
CCOC(=O)c1ccc(NC(=O)c2c(NCc3cccs3)sc3c2CCCC3)cc1 | 0.674 (inactive) | -4.57
CCN1CCN(CCCNC(=O)c2ccc3c(c2)N(Cc2ccc(F)cc2)CCS3)CC1 | 0.904 (inactive) | -4.6
Cc1cccc(CCNC(=O)CCCNS(=O)(=O)c2ccc3c(c2)CCC(=O)N3)c1 | 1.06 (inactive) | 2.11
CC(C)N(CCCNC(=O)C1CCC(=O)N1Cc1ccc(F)cc1)Cc1ccccc1 (centres undefined) | 0.995 (inactive) | -0.146
COc1ccc(Nc2cc(C(=O)NC3CC3)c3ccccc3n2)c(OC)c1 | 0.865 (inactive) | -2.17
CCCCN(C)S(=O)(=O)c1ccc(C(=O)Nc2nnc(C)o2)cc1 | 0.00344 (active) | -1.32
Cc1ccc2[nH]c(C)c(CCNS(=O)(=O)c3ccc(C)c(C)c3C)c2c1 | 0.951 (inactive) | -0.467
COc1cc(OC)cc(C(=O)Nc2ccc(-c3nc4ccccc4o3)c(O)c2)c1 | 0.956 (inactive) | -0.356
CCC(C)NC(=O)c1ccc2nc(N3CCOCC3)sc2c1 (centres undefined) | 1.08 (inactive) | 3.28
COc1ccc(CCNC(=O)c2cn(-c3ccc(Cl)cc3)c(=O)c3ccccc23)cc1OC | 1.03 (inactive) | 0.92
CCC(CO)NCC(O)COCc1ccc(Cl)cc1 (centres undefined) | 1.05 (inactive) | 0.823
CCc1ccc(C(=O)CC2(O)C(=O)N(CCc3ccccc3)c3ccc(Br)cc32)cc1 (centres undefined) | 0.626 (inactive) | -10.8
O=C(CN1C(=O)COc2ccccc21)NCCN1CCc2ccccc2C1 | 1.06 (inactive) | 1.85
O=C(Nc1ccc2c(c1)OCO2)c1cnc2ccccn2c1=O | 0.987 (inactive) | -0.351
COc1ccc(Cn2c(=O)c3cccnc3n(Cc3ccc(C)cc3)c2=O)cc1 | 1.11 (inactive) | 1.94
Cc1ccc2oc(-c3cc(NC(=O)c4cccc(F)c4)ccc3Cl)nc2c1 | 0.889 (inactive) | -0.255
CCOC(=O)c1cccc(NC(=O)Cn2nc(Cc3ccncc3)c3ccccc3c2=O)c1 | 0.996 (inactive) | -0.0743

SMILES | normalised signal (fraction of DMSO) | z-score
CCn1cnc2cc(NCc3ccccn3)ccc21 | 0.316 (active) | -5.49
CCN(CC)S(=O)(=O)c1ccc(C(=O)Nc2nnc(-c3cc(OC)cc(OC)c3)o2)cc1 | 0.885 (inactive) | -1.93
COCCNC(=O)c1ccc2c(c1)N=C(C)c1cc(Br)ccc1S2 | 0.995 (inactive) | -0.23
O=C(Nc1ccccc1Cl)C1CCN(C(=O)c2cnn(-c3ccccc3)c2-n2cccc2)CC1 | 1.04 (inactive) | 1.69
COc1ccc(CNc2ccc3c(c2)ncn3C(C)(C)C)c(OC)c1 | 0.589 (inactive) | -11.8
COc1ccc(-c2nnc(NC(=O)c3ccc(S(=O)(=O)N4CCC(C)CC4)cc3)o2)cc1 | 0.796 (inactive) | -4.6
COc1ccc(CCNC(=O)CCc2c(C)nc3c(c(C)nn3-c3ccc(C)cc3)c2C)cc1OC | 1.07 (inactive) | 1.56
COc1ccc(CCNC(=O)CSc2nc3ccccc3[nH]2)cc1OC | 1.07 (inactive) | 0.758
Cc1cccc(CCNC(=O)CN2CCN(Cc3ccc(F)cc3Cl)C2=O)c1 | 1.02 (inactive) | 0.228
Cc1ccc(-c2nnc(SCC(=O)Nc3cc(C)on3)o2)cc1 | 1.19 (inactive) | 2.87
O=S1(=O)N=C(N2CCCCC2)c2ccccc21 | 1.07 (inactive) | 2
COc1ccc(OCc2nc(C#N)c(N(C)Cc3ccccc3)o2)cc1 | 0.575 (inactive) | -2.65
O=C(Nc1ccccc1C(=O)Nc1ccccc1)c1cccc(S(=O)(=O)N2CCCCC2)c1 | 0.764 (inactive) | -2.54
COc1cc(Cl)c(C)cc1NC(=O)c1n[nH]c(=O)c2ccccc12 | 1.01 (inactive) | 0.38
O=C(O)c1ccc(Nc2nc(-c3ccccc3)c3cc(Br)ccc3n2)cc1 | 1.05 (inactive) | 2.04
O=C(NCc1ccccc1)C1CCN(c2nc3ccccc3o2)CC1 | 1.02 (inactive) | 0.778
Cc1ccc(Cn2c(=O)cc(C(=O)NC3CC3)c3ccccc32)cc1 | 0.912 (inactive) | -0.873
CCCCN(CC)CCCNC(=O)C1CCN(C(=O)c2cc3sccc3n2C)CC1 | 0.959 (inactive) | -0.744
CC1(C)C=c2c(nnc3ncnn23)=C(O)C1 | 0.00873 (active) | -15.7
CCCCNC(=O)CN1C(=O)COc2ccccc21 | 0.475 (active) | -4.69
CCOC(=O)CNC(=O)c1cc2c(n(-c3ccc(C)cc3)c1=O)CCCC2=O | 1.19 (inactive) | 0.796
CCOc1ccc(-n2ccnc2SCC(=O)Nc2ccccc2F)cc1 | 0.617 (inactive) | -0.508

SMILES | normalised signal (fraction of DMSO) | z-score
COc1ccc(CCNC(=O)CSc2nnc(CNC(=O)c3cccs3)o2)cc1OC | 0.975 (inactive) | -0.715
CCOc1ccc(-n2ccnc2SCC(=O)Nc2ccc(C)cc2C)cc1 | 0.963 (inactive) | -0.292
Cc1ccc(Cn2nnc3c(=O)n(Cc4c(F)cccc4Cl)cnc32)cc1 | 0.864 (inactive) | -2.23
Clc1ccc2nc(-c3ccsc3)c(NC(c3ccccc3)c3ccccc3)n2c1 | 1.04 (inactive) | 1.58
Cc1ccc(-c2nc(Nc3cccc(C(F)(F)F)c3)c3ccccc3n2)cc1 | 1.08 (inactive) | 1.39
CC(C)n1cnc2cc(NCc3ccccc3Cl)ccc21 | 0.463 (active) | -15.4
Cc1nc2cc(C(=O)NCc3ccc(F)cc3)ccc2n1-c1cccc(F)c1 | 0.995 (inactive) | -0.21
COc1ccccc1NC(=O)Cn1ccc2ccccc2c1=O | 0.981 (inactive) | -0.168
CN(CCCNC(=O)c1cc(-c2ccncc2)nc2ccccc12)C1CCCCC1 | 1.17 (inactive) | 1.9
Cc1ccc2c(c1)C(c1ccc(F)cc1)N(C(=O)c1ccc(C)c(C)c1)CC(=O)N2 (centres undefined) | 0.316 (active) | -6.53
COc1ccc(-c2nnc(NC(=O)c3ccc(S(=O)(=O)N4CC(C)OC(C)C4)cc3)o2)c(OC)c1 (centres undefined) | 0.629 (inactive) | -8.38
O=C1c2ccccc2-c2onc3c(N4CCCC4)ccc1c23 | 0.367 (active) | -9.89
CN(C)S(=O)(=O)c1ccc(C(=O)Nc2nnc(C3CC3)o2)cc1 | 0.379 (active) | -14
CCc1ccc(-n2cnc3cc(C(=O)NC4CCCC4)ccc32)cc1 | 0.805 (inactive) | -3.38
Cc1ccccc1OCC(O)Cn1c(=N)n(C)c2ccccc21 (centres undefined) | 1.02 (inactive) | 0.641
N#Cc1nc(COc2ccc(Cl)cc2)oc1N1CCCC1 | 0.728 (inactive) | -11.9
COc1ccc2c(c1OC)C(=O)N(c1ncn[nH]1)C2 | 0.25 (active) | -16
C=CCN(CC=C)S(=O)(=O)c1ccc(C(=O)Nc2nnc(-c3cccs3)o2)cc1 | 0.877 (inactive) | -3.03
COc1ccc(OC)c(-c2nnc(SCC(=O)Nc3cc(C)on3)o2)c1 | 0.264 (active) | -15.1
COc1cccc(C(=O)Nc2ccc3oc(-c4ccccc4)nc3c2)c1 | 1.16 (inactive) | 2.43
COc1ccc(OC)c(Cc2nc3cc(C)c(C)cc3[nH]c2=O)c1 | 0.964 (inactive) | -1.09
